# Compound activity (PubChem)
# SENP6 inh: blocks the human protease SENP6; inhibition, % at 10 µM; 1.8% of 330,000 active; Recombinant SENP6 catalytic domain, aminoluciferin luminescence; Q9GZR1;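 active means inhibition above about 50% at the single tested dose, limit read from the data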;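 further: plate controls were DMSO wells with enzyme for no effect and DMSO wells lacking enzyme for full effect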
# SENP8 block-1: SENP8 protease inhibition; purified SENP8, Z-RLRGG-aminoluciferin cleavage, luminescence; inhibition, % at 10 µM; 1.2% of 330,000 active; in the data active means inhibition above about 50%
# SENP7 block: SENP7 protease inhibition; 1.5% of 330,000 active; inhibition, % at 5 µM; Q9BQF6; AID 434973; recombinant SENP7, Z-RLRGG-aminoluciferin luminescence, 40 min;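 active means inhibition above about 50% at the single test dose, limit read from the data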;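 further: plate controls were DMSO with enzyme for no effect and no enzyme buffer wells for full effect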
# Target sequence (Q9BQF6 706-1050 limits assumed): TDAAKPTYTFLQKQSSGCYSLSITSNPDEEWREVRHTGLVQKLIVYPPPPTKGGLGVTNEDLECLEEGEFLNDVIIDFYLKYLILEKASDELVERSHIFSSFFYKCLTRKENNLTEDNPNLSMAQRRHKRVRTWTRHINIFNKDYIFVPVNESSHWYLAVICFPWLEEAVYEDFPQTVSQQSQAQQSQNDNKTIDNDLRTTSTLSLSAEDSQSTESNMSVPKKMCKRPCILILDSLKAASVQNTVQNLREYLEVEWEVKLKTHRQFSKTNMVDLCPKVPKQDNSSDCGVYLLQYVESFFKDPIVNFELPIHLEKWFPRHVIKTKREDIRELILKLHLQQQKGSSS
# PPC-1+TRAIL kill: compounds killing PPC-1 cancer cells with TRAIL present (potentiator screen, no TRAIL-free arm). PPC-1 cells + TRAIL, ATPLite viability luminescence. cell killing (% activity), % at 4 µM or 5 µM. 0.41% of 220,000 active;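 active means cell killing above 50% in the first pass at 4 µM, then a duplicate retest at 5 µM averaging 50% or more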;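 further: plate controls were cells with TRAIL plus DMSO for no effect and medium-only wells lacking cells for full effect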
# C8 TRAIL sens: sensitizes caspase-8 expressing cells to TRAIL; NB7+C8 cells + TRAIL, ATPlite viability luminescence; inhibition (viability loss, TRAIL sensitization), % at 10 µM; 1% of 360,000 active; AID 624354;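 active means compounds causing at least 50% loss of cell viability in the single-dose screen, relative to plate controls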
# SENP8 block-2: blocks human SENP8 cleavage of Nedd8 substrate | Q96LD8 | recombinant SENP8, Nedd8 substrate fluorescence | inhibition, % at 20 µM | 0.64% of 360,000 active | AID 602440; in the data active means inhibition mostly above about 40%, no sharp cut-off; inactive means mostly below about 27%
# SENP8 confirm: human SENP8 inhibition, confirmed; shares compounds with SENP7 block; Recombinant SENP8, Z-RLRGG-aminoluciferin luminescence, 60 min; inhibition, % at 12.5 µM; 40% of 6,200 active;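 active means mean inhibition across replicates above about 50%, limit read from the data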
# SENP6 confirm: confirmation of human SENP6 protease inhibitors | shares compounds with SENP7 block | recombinant SENP6, Z-RLRGG-aminoluciferin luminescence | inhibition, % at 12.5 µM | 58% of 6,200 active
# SENP7 conf: confirmation of human SENP7 protease inhibitors. 69% of 6,200 active. shares compounds with SENP7 block. inhibition, % at 12.5 µM. recombinant SENP7, Z-RLRGG-aminoluciferin luminescence, 40 min
# Casp3 select: selectivity test for SENP inhibitors: human caspase-3 inhibition; shares compounds with SENP7 block; purified caspase-3, Z-DEVD-aminoluciferin luminescence, 60 min; inhibition, % at 12.5 µM; 60% of 6,200 active; AID 488918;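 active means mean inhibition above about 50%, limit read from the data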;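 further: plate controls were enzyme with DMSO for no effect and wells without caspase-3 for full effect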
# Target sequence (P42574 28-227 limits assumed): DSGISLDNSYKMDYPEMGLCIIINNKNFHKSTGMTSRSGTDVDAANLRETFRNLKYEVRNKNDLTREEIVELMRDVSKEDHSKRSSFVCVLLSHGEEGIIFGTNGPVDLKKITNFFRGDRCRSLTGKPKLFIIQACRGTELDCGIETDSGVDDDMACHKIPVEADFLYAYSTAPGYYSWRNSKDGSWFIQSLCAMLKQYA
# SENP luc ctr: interferes with luciferase luminescence in SENP counter-screen; 39% of 6,200 active; inhibition, % at 12.5 µM; shares compounds with SENP7 block; Pre-incubated SENP8/Z-RLRGG-aminoluciferin, luciferase luminescence interference;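 active means mean inhibition above about 50% when retested at one dose, limit read from the data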;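 further: plate controls were DMSO wells with completed reaction for no effect and substrate without enzyme for full effect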
# * = called active by the depositor; i = inactive; . = no result shown. Hits are enriched below; roughly 3% of the tested compounds scored in any of these assays.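 How the source made its calls, unless noted: active means mean inhibition above about 50% in the one-dose retest (limit read from the data); inactive means the rest.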
SMILES,SENP6 inh,SENP8 block-1,SENP7 block,PPC-1+TRAIL kill,C8 TRAIL sens,SENP8 block-2,SENP8 confirm,SENP6 confirm,SENP7 conf,Casp3 select,SENP luc ctr
Nc1nc(-c2ccc(-c3ccccc3)cc2)cs1,-16.1,67.6*,72.6*,7.9,59.0*,-417.7,10.7,82.3*,96.9*,54.7*,28.1
CCCCC(CCC(=O)NNC(=O)Cc1ccccc1)C(=O)O (centres undefined),-23.3,-7.8,-6.1,34.5,-5.2,10.5,.,.,.,.,.
NS(=O)(=O)c1ccc(CCNC(=O)C(=O)c2cn(CC(=O)N3CCCC3)c3ccccc23)cc1,-7.1,-4.8,11.4,.,0.4,-12.6,.,.,.,.,.
COC(=O)COc1ccc2c(=O)c(-c3ccccc3)coc2c1,4.2,5.2,2.2,0.0,4.4,4.8,.,.,.,.,.
CCS(=O)(=O)c1ccc2oc(Nc3ccccc3C)nc2c1,80.8*,69.4*,78.8*,8.9,-0.5,8.8,82.2*,80.8*,97.0*,91.6*,84.1*
O=C(O)C(Oc1ccc2cc(-c3ccc(Cl)cc3)c(=O)oc2c1)c1ccccc1 (centres undefined),76.7*,46.2,29.6,.,-13.7,i,73.7*,75.3*,63.4*,44.2,14.3
c1ccc(CSc2ncnc3c2cnn3-c2ccccc2)cc1,71.0*,54.5*,71.7*,-16.2,-5.3,-4.6,8.6,7.1,18.8,4.6,7.9
Nc1nnnn1/N=C/C=C/c1ccccc1,-9.2,-10.1,-1.6,-4.5,-4.3,18.6,.,.,.,.,.
COC(=O)CCc1c(C)c(C(=O)c2cc(F)c(F)c(F)c2F)c2ccccn12,77.4*,28.5,3.9,11.3,-6.7,-29.7,8.3,6.6,-8.7,-3.2,-2.6
C/C(=N\Nc1nccnc1Cl)c1ccc(O)c(C)c1,53.8*,31.3,93.5*,.,22.4,-28.6,43.4,47.5,75.0*,76.5*,55.5*
COC(=O)[C@H]1C[C@H]2[C@@H]3CC[C@H]4C[C@@H](OC)CC[C@]4(C)[C@H]3CC[C@]2(C)[C@@]2(CCCO2)O1,.,.,8.2,.,-20.0,-4.3,.,.,.,.,.
COc1ccc2c(c1)CCc1c(C(=O)NCC(C)C)noc1-2,70.5*,29.1,51.4*,10.8,-6.8,13.8,25.4,43.6,80.7*,56.8*,17.5
NC(=O)c1ccsc1NC(=O)c1ccc(S(=O)(=O)N2CCCC2)cc1,30.0,21.1,20.2,-34.3,27.6,-24.0,.,.,.,.,.
CC1=NN(c2ccccc2)C(=O)/C1=C/c1c(O)n(-c2ccc(F)c(Cl)c2)[nH]c1=O,83.5*,77.7*,-6.2,10.2,.,.,4.6,65.5*,58.6*,3.7,55.1*
CCC(c1nnnn1-c1ccc2c(c1)OCCO2)N1CCN(c2ccccc2OC)CC1 (centres undefined),.,.,.,.,-1.4,22.7,.,.,.,.,.
N/C(=N\OC(=O)c1ccoc1)c1ccc(Br)cc1,92.7*,84.1*,90.8*,.,37.7,3.6,75.6*,71.4*,94.1*,74.8*,70.4*
COc1cc(NC(=O)c2ccc(N3CCCC3=O)cc2)cc(OC)c1,69.7*,59.9*,72.2*,.,17.0,25.2,46.4,61.1*,72.6*,84.0*,55.6*
Cc1ccc(SCC(=O)Nc2cc([N+](=O)[O-])ccc2O)cc1,-16.1,78.6*,3.9,11.1,9.6,38.2,-12.8,26.2,56.8*,39.2,37.6
CC(=O)c1cccc(NC(=O)c2ccc(OC3CSC3)cc2)c1,-12.6,4.6,40.3,.,5.4,6.7,.,.,.,.,.
COc1ccc(NC(=O)Nc2nccs2)cc1,73.9*,32.3,56.4*,45.6,24.5,3.7,39.3,40.8,79.6*,77.0*,63.4*
CC1=NN(C(=O)c2ccc(Cn3ccc([N+](=O)[O-])n3)cc2)C(O)(C(F)(F)F)C1 (centres undefined),18.6,-1.3,3.7,4.3,12.3,19.1,.,.,.,.,.
O=C(Nc1ccc(Cl)c(Cl)c1)C1=Cc2ccccc2OC1,3.3,-10.9,-14.2,-13.6,-2.9,-66.5,.,.,.,.,.
CC(C)OC(=O)CSc1ncnc2c1cnn2-c1ccccc1,33.2,18.9,51.7*,1.6,-2.2,-25.4,14.8,17.8,25.7,28.4,7.4
CCOC(=O)C1CCN(Cc2cnc(Oc3ccc(C(C)(C)C)cc3)s2)CC1,3.8,1.3,102.1*,3.5,3.5,11.5,2.9,0.2,1.3,1.4,-1.6
Cc1nn2cc(-c3ccccc3)nc2[nH]c1=O,72.5*,38.3,24.0,-8.2,8.4,-496.9,65.8*,61.2*,88.6*,88.9*,28.7
SMILES,SENP6 inh,SENP8 block-1,SENP7 block,PPC-1+TRAIL kill,C8 TRAIL sens,SENP8 block-2,SENP8 confirm,SENP6 confirm,SENP7 conf,Casp3 select,SENP luc ctr
Cc1nc(-c2cccc(Br)c2)ccc1C(=O)O,-7.0,33.0,57.8*,16.3,-8.5,13.2,55.2*,50.6*,80.7*,87.5*,64.7*
Cc1ccc(-c2nnc(SCc3ccccc3F)o2)cc1,66.9*,48.9,57.6*,17.0,21.1,3.8,61.1*,69.9*,87.1*,45.4,43.4
c1ccc(Cn2ccc(-c3cnc(-c4ccccc4)s3)n2)cc1,81.0*,64.1*,79.9*,12.1,19.5,i,8.8,78.0*,91.8*,62.9*,64.3*
COc1ccc(C2CC(c3ccc4ccccc4c3OC(C)=O)=NN2C(C)=O)cc1 (centres undefined),-22.5,-1.9,9.8,10.9,21.1,-435.9,.,.,.,.,.
Clc1ccc(CSc2nnc(-c3ccc4c(c3)OCO4)o2)cc1,-6.2,-13.2,-13.1,19.4,13.8,10.5,.,.,.,.,.
O=C(CCS(=O)(=O)c1ccccc1)Nc1nc2cc3c(cc2s1)OCCO3,8.2,-2.8,5.5,.,13.2,-12.3,.,.,.,.,.
O=C(c1cccs1)N1CCc2ccccc21,59.9*,40.2,61.3*,19.1,22.9,8.0,35.2,38.2,80.4*,75.6*,59.1*
COc1ccc(OC)c(C2=NOC(C(=O)N3CCCc4ccccc43)C2)c1 (centres undefined),-14.1,-2.4,-8.7,23.0,-6.1,-136.7,.,.,.,.,.
Cc1ccc([N+](=O)[O-])cc1N/C=C1\CCc2ccccc2C1=O,79.0*,9.3,32.7,36.3,21.9,-55.9,4.6,1.1,-12.1,0.7,-4.6
CCCNC(=O)C(Sc1ccccc1)c1ccccc1 (centres undefined),-6.0,-2.1,2.7,-0.6,-5.3,15.2,.,.,.,.,.
O=C1c2ccccc2NC(c2cnc3ccccc3n2)N1O (centres undefined),71.7*,40.2,-1.3,13.1,20.0,-169.3,12.3,11.9,6.9,11.9,-7.0
